One molecule from PubChem BioAssay AID743088 (The Scripps Research Institute Molecular Screening Center, 2013) can be followed below.

Unmarked numbers belong to inactive results.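 How the source made its calls: active means binding inhibited by at least 50%, or stimulated by at least 50%, shown as inhibition of -50% or lower; inactive means the rest.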

The test system of the assay is Rolipram. Nature of the assay: radioligand displacement at 30 receptors – biochemical, Panlabs HitProfilingScreen, selectivity assay for AVPR1a antagonist project, profiling panel (AID 743088). As to conditions: 30 targets, at 10 µM, stronger effect = higher value.

On to `O=C(C1CCN(c2ccc(Cl)cn2)CC1)N(CC1CC1)c1ccc(Cl)cc1`, for which the inhibition of binding was -3%.
